Measurements taken from PubChem BioAssay (NCATS).
Records with an inconclusive call do not appear. A call without a number means that no potency is given here. Activity calls are given as the source filed them. Calls come from the whole dose curve; as a rule, active = well fitted curve in the direction sought with a large enough effect; inconclusive = small, poorly fitted or top-dose-only effect, or another doubt; inactive = no such curve, though single readings can be large; an effect the other way counts as inactive or inconclusive.

Assay: Cell Viability - N2a (AID 540); note: nearly all actives have a fitted effect of over 45% in size; note: potency is the fitted concentration of half-maximal effect
Details: N2a mouse neuroblastoma cell viability; activity change, negative = cytotoxicity: at 92.2 µM (top of the series)
Procedure, shortened: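 Mouse neuroblastoma N2a cells, 1500/well, exposed to compounds 40 h at 37 °C in complete medium. Viability measured as cellular ATP by CellTiter-Glo luminescence; AC50 from Hill fits of concentration-response.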

| Structure (SMILES) | Potency |
| --- | --- |
| Nc1ccc(O)c(C(=O)O)c1 | inactive |
| c1cnc2c(c1)ccc1cccnc12 | 3.98 µM (active) |
| CC1(C)S[C@@H]2[C@H](NC(=O)[C@H](N)c3ccccc3)C(=O)N2[C@H]1C(=O)O | inactive |

Assay: Cell Viability - NIH 3T3 (AID 541); note: nearly all actives have a fitted effect of over 25% in size; note: potency is the fitted concentration of half-maximal effect
Details: NIH 3T3 cell viability, qHTS; activity change, negative = cytotoxicity: at 92.2 µM (top of the series)
Procedure, shortened: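 Mouse NIH 3T3 fibroblasts, 1000 cells/well, rested 5 hr at 37 °C, then exposed to compound for 40 hr at 37 °C in complete medium. Viability read as intracellular ATP by CellTiter-Glo luminescence; AC50 from Hill-equation fits of concentration-response data.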

| Structure (SMILES) | Potency |
| --- | --- |
| Nc1ccc(O)c(C(=O)O)c1 | inactive |
| c1cnc2c(c1)ccc1cccnc12 | 2.51 µM (active) |
| CC1(C)S[C@@H]2[C@H](NC(=O)[C@H](N)c3ccccc3)C(=O)N2[C@H]1C(=O)O | inactive |

Assay: Cell Viability - HUV-EC-C (AID 542); note: nearly all actives have a fitted effect of over 35% in size; note: potency is the fitted concentration of half-maximal effect
Details: HUV-EC-C endothelial cell viability, qHTS; series mostly up to 92.2 µM
Procedure, shortened: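 HUV-EC-C human vascular endothelial cells, 1000/well, exposed to compound for 40 hr at 37 °C in complete medium. Intracellular ATP was read by CellTiter-Glo luminescence. AC50 came from Hill-equation fits of concentration-response data.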

| Structure (SMILES) | Potency |
| --- | --- |
| Nc1ccc(O)c(C(=O)O)c1 | inactive |
| c1cnc2c(c1)ccc1cccnc12 | 12.6 µM (active) |
| CC1(C)S[C@@H]2[C@H](NC(=O)[C@H](N)c3ccccc3)C(=O)N2[C@H]1C(=O)O | inactive |

Assay: Cell Viability - H-4-II-E (AID 543); note: nearly all actives have a fitted effect of over 35% in size; note: potency is the fitted concentration of half-maximal effect
Details: H-4-II-E rat hepatoma viability; series mostly up to 92.2 µM
Procedure, shortened: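 Rat hepatoma H-4-II-E cells, 1500 per well, treated 40 h at 37 °C in complete medium. Cellular ATP read by CellTiter-Glo luminescence; AC50 from Hill fits of concentration-response.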

| Structure (SMILES) | Potency |
| --- | --- |
| Nc1ccc(O)c(C(=O)O)c1 | inactive |
| c1cnc2c(c1)ccc1cccnc12 | 2.51 µM (active) |
| COc1cc(/C=C/C(=O)CC(=O)/C=C/c2ccc(O)c(OC)c2)ccc1O | 31.6 µM (active) |
| CC1(C)S[C@@H]2[C@H](NC(=O)[C@H](N)c3ccccc3)C(=O)N2[C@H]1C(=O)O | inactive |

Assay: Cell Viability - SH-SY5Y (AID 544); note: nearly all actives have a fitted effect of over 55% in size; note: potency is the fitted concentration of half-maximal effect
Details: SH-SY5Y neuroblastoma cell viability; viability change, negative = cytotoxic: at 92.2 µM (top of the series)
Procedure, shortened: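 SH-SY5Y human neuroblastoma cells (1500/well) incubated 5 h, then compound-treated 40 h at 37 °C in complete medium. Viability read as intracellular ATP by CellTiter-Glo luminescence after 20 min; AC50 from Hill-equation fits of qHTS concentration-response.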

| Structure (SMILES) | Potency |
| --- | --- |
| Nc1ccc(O)c(C(=O)O)c1 | inactive |
| c1cnc2c(c1)ccc1cccnc12 | 5.01 µM (active) |
| COc1cc(/C=C/C(=O)CC(=O)/C=C/c2ccc(O)c(OC)c2)ccc1O | 31.6 µM (active) |
| CC1(C)S[C@@H]2[C@H](NC(=O)[C@H](N)c3ccccc3)C(=O)N2[C@H]1C(=O)O | inactive |

Assay: Cell Viability - Renal Proximal Tubule (AID 545); note: nearly all actives have a fitted effect of over 40% in size
Details: renal proximal tubule cells viability, primary cells of rat origin; activity change, negative = cytotoxicity: at 91.7 µM (top of the series)
Procedure, shortened: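 Rat kidney proximal tubule cells, freshly isolated; 1000 cells/well, 5 hr settle, compound 40 hr 37 °C. CellTiter-Glo 20 min RT, luminescence read. AC50 by standard Hill fit.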

| Structure (SMILES) | activity change, negative = cytotoxicity |
| --- | --- |
| Nc1ccc(O)c(C(=O)O)c1 | 10.5% (inactive) |
| c1cnc2c(c1)ccc1cccnc12 | -87.9% (active) |
| CC1(C)S[C@@H]2[C@H](NC(=O)[C@H](N)c3ccccc3)C(=O)N2[C@H]1C(=O)O | -5.39% (inactive) |
